# Assay results: PubChem BioAssay (EPA / NIEHS)
# Activity calls are given as the source filed them. How the source made its calls: active means hit-call score of the fitted dose curve at least 0.9, where 1 is the maximum; inactive means score below 0.9.
# Read-out: Epidermal growth factor receptor (EGFR), EGFR (gene 1956)
# Assay: BSK_hDFCGF_EGFR: BioMAP Diversity Plus: hDFCGF Assay for Epidermal growth factor receptor (EGFR) Biomarker Activity (AID 2283057)
# Details: primary human foreskin fibroblasts; actives raise or lower the signal
# Procedure: BSK_hDFCGF is a cell-based, multiplexed-readout assay that uses foreskin fibroblast, a human skin primary cell, with measurements taken at 24 hours after chemical dosing in a 96-well plate.BSK_hDFCGF_EGFR is an assay component measured in the BSK_hDFCGF assay. It measures EGFR antibody related to regulation of gene expression using ELISA technology.Data from the assay component BSK_hDFCGF_EGFR was analyzed into 1 assay endpoint. This assay endpoint, BSK_hDFCGF_EGFR, was analyzed with bidirectional fitting relative to DMSO as the negative control and baseline of activity. Using a type of binding reporter, gain or loss-of-signal activity can be used to understand changes in the signaling as they relate to the gene EGFR. Furthermore, this assay endpoint can be referred to as a primary readout, because this assay has produced multiple assay endpoints where this one serves a signaling function. To generalize the intended target to other relatable targets, this assay endpoint is annotated to the kinase intended target family, where the subfamily is receptor tyrosine kinase.
# The levels of cell surface (or secreted, indicated by the prefix "s") biomarker endpoints were measured by ELISA. Overt cytotoxicity to cells in confluent adherent cultures (all systems other than the BT system) was assessed by measuring total protein levels using sulforhodamine B (SRB) staining in parallel cultures at the time of biomarker measurements, indicated as SRB endpoints. For proliferation assays for adherent cell types, individual cell types are cultured at sub-confluence and relative cell numbers quantified by SRB staining at time points optimized for each system (48 h: 3C and CASM3C systems; 72 h: BT and HDF3CGF systems; 96 h: SAg system). SRB was performed by staining cells with 0.1% SRB after fixation with 10% TCA and reading wells at 560 nm.Viability and proliferation of PBMC (T cells) was quantified by Alamar Blue reduction for the SAg and BT systems. For PBMC viability (referred to as PBMC Cytotoxicity within the assay endpoint names), cells were plated (75,000/well in a 96-well plate) and then chemical samples added for 1 h before addition of activators, SEB and TSST-1 (20 ng/mL final concentration each). Cells were incubated for 90 h. Then, Alamar Blue (20 uL/well) (Invitrogen, Cat DAL1100) was added for 6 h, and the plates were read with a fluorescence microplate reader at 546/580 nm (excitation/emission). For PBMC proliferation, cells were plated and activated as above but incubated for only 16 h prior to addition of Alamar Blue. Plates were read after 6 h.
Compound,outcome,AC50
C=CCc1ccc(O)c(OC)c1,inactive,–
CCCCOC(=O)CCCCCCCCC(=O)OCCCC,inactive,–
COc1ccc(C)cc1N,inactive,–
CCCCN(CCCC)CCCC,inactive,–
Cc1cc(=O)[nH]c(=S)[nH]1,inactive,–
C[C@]12C=CC(=O)C=C1CC[C@@H]1[C@@H]2C(=O)C[C@@]2(C)[C@H]1CC[C@]2(O)C(=O)CO,inactive,–
CCCCCCCCCCO,inactive,–
NC(=O)Cn1c(=O)cc(CCN2CCN(c3nccc4sccc34)CC2)c2ccc(F)cc21,inactive,–
CCCCCCCCCCC,inactive,–
CCNc1cccc(C)c1,inactive,–
COCCOC[C@H](CC1(C(=O)NC2CCC(C(=O)O)CC2)CCCC1)C(=O)Oc1ccc2c(c1)CCC2 (stereo not given in full),inactive,–
Clc1cc(Cl)c(Cl)cc1Cl,inactive,–
CC(C)c1ccc(C(=O)N=C(N)N)cc1S(C)(=O)=O,inactive,–
Cc1oc(-c2ccccc2)nc1CCOc1cccc2c1ccn2CCC(=O)O,inactive,–
CC=Cc1ccc(O)c(OC)c1,inactive,–
C[Si]1(C)O[Si](C)(C)O[Si](C)(C)O[Si](C)(C)O1,inactive,–
COCCOCCOC,inactive,–
Cc1nc(-c2ccc3c(c2)CCN(CCC2CCC(NC(=O)/C=C/c4ccc(F)cc4)CC2)CC3)no1 (stereo not given),inactive,–
COc1ccc(S(=O)(=O)N2C(=O)[C@@](c3ccccc3OC)(N3C[C@H](O)C[C@H]3C(=O)N(C)C)c3cc(Cl)ccc32)c(OC)c1,inactive,–
CCOc1ccc2c(c1)C(C)=CC(C)(C)N2,inactive,–

Compound,outcome,AC50
C=CCOC(=O)c1ccccc1C(=O)OCC=C,inactive,–
O=C(O)CCCCC(=O)O,inactive,–
CCCCCCCC=O,inactive,–
CNC(=O)[C@H]1O[C@@H](n2cnc3c(NCc4cc(Cl)ccc4OCc4cc(C)no4)ncnc32)[C@H](O)[C@@H]1N,inactive,–
CCCCCCCCCCCCCCCC,inactive,–
CCCCc1ccc2c(n1)[C@@H](c1ccc(OC)cc1C[C@H](C)C(=O)O)[C@H](C(=O)O)[C@H]2c1ccc2c(c1)OCO2,inactive,–
CC(C)(C)c1cc(O)c(C(C)(C)C)cc1O,inactive,–
O=C(N[C@@H](Cc1ccccc1)[C@@H](O)C(=O)N1C[C@@H](O)[C@@H](O)C1)c1cc2cc(Cl)ccc2[nH]1,inactive,–
CCCCCC(=O)O,inactive,–
CC(=O)OCCOCCOCCOC(C)=O,inactive,–
CCCc1cc(=O)[nH]c(=S)[nH]1,inactive,–
Nc1nc(N)c2nc(CNc3ccc(C(=O)N[C@@H](CCC(=O)O)C(=O)O)cc3)cnc2n1,inactive,–
Cc1cccc(Nc2cc(Cl)nc(SCC(=O)O)n2)c1C,inactive,–
CCCCCCC(=O)OCC,inactive,–
CN[C@H]1CC[C@@H](c2ccc(Cl)c(Cl)c2)c2ccc(S(N)(=O)=O)cc21,–,32.7 µM (active)
O=C(OCCCCCOC(=O)c1ccccc1)c1ccccc1,inactive,–
FC(F)(F)C(F)(F)C(F)(F)C(F)(F)C(F)(F)C(F)(F)CCI,inactive,–
CCc1c(C(=O)NN2CCCCC2)nn(-c2ccc(Cl)cc2Cl)c1-c1ccc(Br)cc1,–,1.65 µM (active)
NCCO,inactive,–
CCCCCCOCCO,inactive,–
